Laboratory results taken from PubChem BioAssay AID1159580 (chemical genetic matrix, 2015).
About 2,000 (36%) of roughly 5,500 compounds were called active. Inconclusive results (about 18%) are left out. Rule as the data show it: active = normalized growth mostly below about 0.91 (no sharp cut-off); inconclusive = no clear call, values can overlap the other calls; inactive = mostly above about 0.92. Some of the results follow.

Test: chemical genetic growth profiling, strain panel (AID 1159580);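 also: tested at 20 µM; growth read once vehicle control cultures reached saturation at 30 °C; 1 = growth at the plate median or of vehicle wells; lower values mean less growth of the strain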
Details: growth OD

Measured: normalized growth

COc1cc2c(cc1OC)C(=O)C(CC1CCN(Cc3ccccc3)CC1)C2 (stereo not given)
active: S. cerevisiae deletion strains, locus YJR075W, strain HOC1, active compounds read low 0.778 | S. cerevisiae deletion strains, locus YLR058C, strain SHM2, active compounds read low 0.874 | S. cerevisiae deletion strains, locus YLR262C, strain YPT6 (second series), active compounds read low 0.589 | S. cerevisiae deletion strains, locus YLR268W, strain sec22, active compounds read low 0.837 | S. cerevisiae deletion strains, locus YLR418C, strain cdc73, active compounds read low 0.737 | S. cerevisiae deletion strains, locus YML032C, strain rad52, active compounds read low 0.675 | S. cerevisiae deletion strains, locus YMR223W, strain ubp8, active compounds read low 0.86 | S. cerevisiae deletion strains, locus YNL067W, strain RPL9B, active compounds read low 0.787 | S. cerevisiae deletion strains, locus YNL233W, strain BNI4, active compounds read low 0.75 | S. cerevisiae deletion strains, locus YNL250W, strain rad50, active compounds read low 0.802 | S. cerevisiae deletion strains, locus YNL307C, strain MCK1, active compounds read low 0.665 | S. cerevisiae deletion strains, locus YNR052C, strain pop2, active compounds read low 0.805 | S. cerevisiae deletion strains, locus YOL006C, strain TOP1, active compounds read low 0.335 | S. cerevisiae deletion strains, locus YOR069W, strain VPS5, active compounds read low 1.12 [resistant] | S. cerevisiae deletion strains, locus YOR184W, strain ser1, active compounds read low 0.776 | S. cerevisiae deletion strains, locus YOR270C, strain vph1, active compounds read low 0.608 | S. cerevisiae deletion strains, locus YPL055C, strain LGE1, active compounds read low 0.738 | S. cerevisiae deletion strains, locus YPR163C, strain tif3, active compounds read low 0.692 | S. cerevisiae deletion strains, strain wtn01, active compounds read low 0.777 | S. cerevisiae strains, strain wild type, active compounds read low 0.874
inactive: S. cerevisiae deletion strains, locus YJR066W, strain TOR1, active compounds read low 0.94 | S. cerevisiae deletion strains, locus YKL009W, strain mrt4, active compounds read low 0.986 | S. cerevisiae deletion strains, locus YKL068W, active compounds read low 1 | S. cerevisiae deletion strains, locus YKL085W, strain MDH1 (second series), active compounds read low 1.01 | S. cerevisiae deletion strains, locus YKL085W, strain MDH1, active compounds read low 1.01 | S. cerevisiae deletion strains, locus YKL160W, strain elf1, active compounds read low 0.933 | S. cerevisiae deletion strains, locus YKR001C, strain vps1, active compounds read low 0.913 | S. cerevisiae deletion strains, locus YKR026C, strain gcn3, active compounds read low 1.06 | S. cerevisiae deletion strains, locus YKR091W, strain srl3, active compounds read low 0.981 | S. cerevisiae deletion strains, locus YLL001W, strain dnm1, active compounds read low 0.993 | S. cerevisiae deletion strains, locus YLL026W, active compounds read low 1 | S. cerevisiae deletion strains, locus YLL041C, strain sdh2, active compounds read low 0.978 | S. cerevisiae deletion strains, locus YLR027C, strain aat2, active compounds read low 0.963 | S. cerevisiae deletion strains, locus YLR039C, strain RIC1, active compounds read low 0.772 | S. cerevisiae deletion strains, locus YLR102C, strain apc9, active compounds read low 1 | S. cerevisiae deletion strains, locus YLR113W, strain HOG1, active compounds read low 1.05 | S. cerevisiae deletion strains, locus YLR221C, strain rsa3, active compounds read low 0.975 | S. cerevisiae deletion strains, locus YLR258W, strain gsy2, active compounds read low 0.982 | S. cerevisiae deletion strains, locus YLR262C, strain YPT6, active compounds read low 0.807 | S. cerevisiae deletion strains, locus YLR320W, strain mms22, active compounds read low 0.928 | S. cerevisiae deletion strains, locus YLR330W, strain CHS5, active compounds read low 0.953 | S. cerevisiae deletion strains, locus YLR342W, strain FKS1 (second series), active compounds read low 0.909 | S. cerevisiae deletion strains, locus YLR342W, strain FKS1, active compounds read low 0.989 | S. cerevisiae deletion strains, locus YLR357W, strain rsc2, active compounds read low 1.13 | S. cerevisiae deletion strains, locus YLR370C, strain arc18, active compounds read low 0.955 | S. cerevisiae deletion strains, locus YLR371W, strain rom2, active compounds read low 0.986 | S. cerevisiae deletion strains, locus YLR384C, strain iki3, active compounds read low 0.952 | S. cerevisiae deletion strains, locus YML016C, strain PPZ1, active compounds read low 0.949 | S. cerevisiae deletion strains, locus YML120C, strain ndi1, active compounds read low 0.973 | S. cerevisiae deletion strains, locus YML124C, strain tub3, active compounds read low 1.02 | S. cerevisiae deletion strains, locus YMR058W, strain fet3, active compounds read low 0.994 | S. cerevisiae deletion strains, locus YMR078C, strain ctf18, active compounds read low 0.988 | S. cerevisiae deletion strains, locus YMR125W, strain sto1, active compounds read low 0.94 | S. cerevisiae deletion strains, locus YMR129W, active compounds read low 0.992 | S. cerevisiae deletion strains, locus YMR205C, strain PFK2, active compounds read low 0.979 | S. cerevisiae deletion strains, locus YMR231W, strain pep5, active compounds read low 0.996 | S. cerevisiae deletion strains, locus YMR263W, strain SAP30, active compounds read low 0.936 | S. cerevisiae deletion strains, locus YMR307W, strain GAS1, active compounds read low 0.971 | S. cerevisiae deletion strains, locus YNL071W, strain lat1, active compounds read low 0.956 | S. cerevisiae deletion strains, locus YNL128W, strain TEP1, active compounds read low 0.919 | S. cerevisiae deletion strains, locus YNL153C, strain GIM3, active compounds read low 0.876 | S. cerevisiae deletion strains, locus YNL183C, strain NPR1, active compounds read low 0.955 | S. cerevisiae deletion strains, locus YNL209W, strain ssb2, active compounds read low 0.988 | S. cerevisiae deletion strains, locus YNL248C, strain rpa49, active compounds read low 0.967 | S. cerevisiae deletion strains, locus YNL271C, strain bni1, active compounds read low 0.977 | S. cerevisiae deletion strains, locus YNL298W, strain CLA4, active compounds read low 0.918 | S. cerevisiae deletion strains, locus YNL322C, strain KRE1 (second series), active compounds read low 0.981 | S. cerevisiae deletion strains, locus YNR049C, strain mso1, active compounds read low 1.01 | S. cerevisiae deletion strains, locus YOL012C, strain htz1 1.03 | S. cerevisiae deletion strains, locus YOL147C, strain pex11, active compounds read low 0.976 | S. cerevisiae deletion strains, locus YOR001W, strain rrp6, active compounds read low 0.931 | S. cerevisiae deletion strains, locus YOR061W, strain CKA2, active compounds read low 0.989 | S. cerevisiae deletion strains, locus YOR070C, strain gyp1, active compounds read low 1.02 | S. cerevisiae deletion strains, locus YOR080W, strain dia2, active compounds read low 0.953 | S. cerevisiae deletion strains, locus YOR083W, strain WHI5, active compounds read low 0.973 | S. cerevisiae deletion strains, locus YOR106W, strain vam3, active compounds read low 0.902 | S. cerevisiae deletion strains, locus YOR136W, strain idh2, active compounds read low 0.984 | S. cerevisiae deletion strains, locus YOR144C, strain elg1, active compounds read low 0.992 | S. cerevisiae deletion strains, locus YOR231W, strain MKK1, active compounds read low 0.977 | S. cerevisiae deletion strains, locus YOR265W, strain rbl2, active compounds read low 0.974 | S. cerevisiae deletion strains, locus YOR290C, strain snf2, active compounds read low 1.04 | S. cerevisiae deletion strains, locus YOR316C, strain cot1, active compounds read low 1.01 | S. cerevisiae deletion strains, locus YPL051W, strain arl3, active compounds read low 0.938 | S. cerevisiae deletion strains, locus YPL078C, strain atp4, active compounds read low 0.947 | S. cerevisiae deletion strains, locus YPL106C, strain sse1, active compounds read low 1.12 | S. cerevisiae deletion strains, locus YPL240C, strain hsp82, active compounds read low 0.996 | S. cerevisiae deletion strains, locus YPL256C, strain CLN2, active compounds read low 0.952 | S. cerevisiae deletion strains, locus YPR119W, strain clb2, active compounds read low 1 | S. cerevisiae deletion strains, locus YPR141C, strain kar3, active compounds read low 0.975 | S. cerevisiae deletion strains, locus YPR167C, strain met16, active compounds read low 0.984
